This is a sample that favours compounds with a hit; in the whole collection about 2.4% have one here.
ADAM10 inh: inhibits human ADAM10 | O14672 | inhibition, % at 7 µM | recombinant ADAM10, EDANS/DABCYL FRET peptide cleavage, 3 h | hit rate 0.62% among 370,000;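 active means inhibition above a per-campaign cutoff equal to the mean of compounds falling between control-based bounds plus 3 SD, cut at about 20% in these data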;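 further: 0% = DMSO wells while the 100% control is not disclosed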
A3G deaminase: APOBEC3G (human) deaminase inhibition; recombinant A3G, ssDNA deamination FAM/TAMRA fluorescence; inhibition, % at 20 µM; hit rate 0.28% among 330,000;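 active means inhibition of at least 40% at 20 µM, with no more than 30% in the related APOBEC3A deaminase screen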;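 further: plate controls were DMSO wells with A3G for no effect and wells lacking A3G enzyme for full effect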
NRP1-CendR mod: modulators of CendR peptide binding to human neuropilin-1; O14786; inhibition, % at 25 µM; hit rate 0.85% among 360,000; AID 602438; FAM-RPARPAR peptide binding to NRP-1, fluorescence polarization;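 active means inhibition or corrected inhibition above about 18%, plus a signal ratio from 0.5 to 1.5, limit read from the data, passing the limit was not always enough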
ADAM17 inh: ADAM17 inhibition, QFRET primary screen; recombinant ADAM17, EDANS/DABCYL FRET peptide cleavage; inhibition, % at 6.95 µM; P78536; hit rate 0.83% among 370,000;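 active means inhibition above the mean of compounds lying between control limits plus 3 SD, set per campaign, cut at about 8.5% in these data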;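 further: 0% = DMSO-only wells as the low control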
APOBEC3A inh: inhibitors of human APOBEC3A DNA deaminase; P31941; recombinant A3A, FAM/TAMRA ssDNA deamination fluorescence; inhibition, % at 20 µM; AID 493011; hit rate 0.41% among 330,000;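 active means at least 40% inhibition at 20 µM here, with at most 30% in a related deaminase screen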;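 further: plate controls were A3A with DMSO for no effect and wells lacking A3A enzyme for full effect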
Target sequence (P31941 whole entry, looked up): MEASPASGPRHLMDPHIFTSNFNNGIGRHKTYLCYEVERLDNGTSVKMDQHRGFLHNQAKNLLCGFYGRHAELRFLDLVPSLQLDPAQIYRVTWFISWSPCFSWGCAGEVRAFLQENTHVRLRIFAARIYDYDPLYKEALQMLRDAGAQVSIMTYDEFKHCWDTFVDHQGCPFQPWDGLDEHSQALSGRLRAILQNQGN
ADAM10 ctr: ADAM10 inhibition, counter-screen for ADAM17 exosite hits; shares compounds with ADAM17 inh; recombinant ADAM10, EDANS/DABCYL FRET peptide cleavage, 3 h; inhibition, % at 6.95 µM; hit rate 47% among 2,900; AID 743256;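 active means mean inhibition over the triplicate runs exceeds the activity threshold set in the earlier primary screen, cut at about 20% in these data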;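 further: 0% = DMSO wells and 100% = marimastat wells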
ADAM17 confirm: confirmation of inhibitors of human ADAM17; hit rate 65% among 2,900; recombinant ADAM17, EDANS/DABCYL QFRET peptide cleavage; shares compounds with ADAM17 inh; inhibition, % at 6.95 µM;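 active means mean inhibition across replicates above the hit cutoff set in the primary screen, cut at about 8.5% in these data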;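 further: 0% = DMSO wells and 100% = marimastat wells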
An asterisk follows results filed as active; . = no result given.

SMILES	ADAM10 inh	A3G deaminase	NRP1-CendR mod	ADAM17 inh	APOBEC3A inh	ADAM10 ctr	ADAM17 confirm
CCN(CC)S(=O)(=O)c1cc(NC(=O)Cc2ccc(S(=O)(=O)N3CCOCC3)s2)ccc1Cl	3	.	-6	9.9*	.	15	12*
CCCCC(=O)NC(c1ccccc1OC)c1ccc2cccnc2c1O (centres undefined)	18	3	-12	9.0*	7	16	7
COC(=O)[C@H](CC(C)C)NCc1cccc(CN[C@@H](CC(C)C)C(=O)OC)c1	7	-7	4	8.9*	2	7	3
Cc1noc(C)c1C(=O)OCC(=O)Nc1ccccc1C(=O)NC(C)c1ccccc1 (centres undefined)	-1	-1	7	-5	-3	.	.
CN(C)c1ccc(NS(=O)(=O)c2cc(Cl)ccc2Cl)cc1	8	-5	-9	5	1	.	.
CC(C)(C)OC(=O)[C@H](Cc1ccccc1)NC(=O)c1nc[nH]c1C(=O)N[C@@H](Cc1ccccc1)C(=O)OC(C)(C)C	2	-4	13	-1	2	.	.
CCOc1cc(/C=N/O)cc(Br)c1OCC	3	-3	-1	0	3	.	.
CC(C)c1ccc(/C=N/n2c(-c3ccccc3)n[nH]c2=S)cc1	19	-6	2	10*	0	9	5
COC(=O)CN1C(c2ccc(Cl)cc2)=Nc2ccc(Cl)cc2C1c1ccccc1 (centres undefined)	12	-6	-1	9.0*	-2	23*	13*
CC(C)(C)c1ccc(OCCC(=O)OCC(=O)NC2CCCCC2)cc1	5	-11	-6	1	0	.	.
COc1ccc(OC)c(NC(=O)CCC(=O)Nc2nnc(C(C)C)s2)c1	1	0	8	12*	-1	-10	-3
Cc1ccccc1CN1[C@@H](C)[C@H](c2ccccc2)Oc2cccc(N3CCCC3)c2S1(=O)=O	-13	.	.	-3	.	.	.
O=C(CNSc1ccc([N+](=O)[O-])cc1[N+](=O)[O-])OCc1ccccc1	-4	.	.	-4	.	.	.
CCN(CC)C(=O)CN(c1cc2c(cc1OC)oc1ccccc12)S(=O)(=O)c1ccc(C)cc1	19	4	3	16*	4	0	8
CCC[C@H]1[C@@H](OC(=O)NCc2ccco2)CC[C@@]23CCCN2C(=O)CCC[C@@H]13	-2	.	.	-7	.	.	.
CCOc1ccc(-c2n[nH]c(C)c2Oc2ccccc2OC)c(O)c1	20	-6	7	8	-5	.	.
Cc1cccc(C)c1N=Nc1c(C)cc(O)cc1C	19	-9	15	9.9*	-6	45*	20*
CC1(c2nnc(Cc3ccccc3)o2)CC(c2ccc(C#N)cc2)=NO1 (centres undefined)	-4	-10	13	9.0*	-6	-4	0
Clc1cccc(COn2c(-c3ccc(Cl)cc3Cl)nc3ncccc32)c1	4	0	5	11*	1	-13	4
Oc1ccc(C[C@H]2CNC(=S)N2CC2CCCN2C[C@H](Cc2ccc(O)cc2)N2C[C@H](Cc3ccc(O)cc3)N(CC3CCCCCC3)C2=S)cc1 (some centres undefined)	23*	.	3	9.2*	.	31*	18*
C[C@H](CO)N1C[C@H](C)[C@@H](CN(C)C(=O)NC2CCCCC2)OCc2cn(nn2)CCCC1=O	-17	.	.	-4	.	.	.
O=C(CSc1nnc(-c2ccccn2)n1-c1ccc(Cl)cc1)Nc1ccc(S(=O)(=O)Nc2nccs2)cc1	7	.	.	4	.	.	.
CCCCCC(CC(=O)NO)C(=O)NC(C(=O)N1CCCC1CO)C(C)C (centres undefined)	.	-6	-1	51*	-6	.	64*
NC(CSCc1ccccc1Cl)C(=O)O (centres undefined)	-15	-1	12	-4	2	.	.
O=C1OCCN1C(=O)[C@H]1[C@H](c2ccccc2)C(c2ccc(F)cc2)=NN1c1ccc(Br)cc1	-65	0	-29	-23	3	.	.
Cc1ccc(S(=O)(=O)N2CCOC2CNC(=O)C(=O)NCCc2ccccc2)cc1 (centres undefined)	-6	-2	-10	-6	4	.	.
CCC(C(=O)O)N1C(=O)/C(=C/c2cccn2C)SC1=S (centres undefined)	19	.	-164	8.8*	.	17	12*

From PubChem
